Drawing on PubChem BioAssay AID463173 (ICCB-Longwood Screening Facility, Harvard Medical School, 2010), this text covers survival for 90 compounds.

The structures appear in SMILES notation. Several values for one entry are separate records, joined by “and”; a condition that tells them apart may be missing. Identical values can stand only once. Among all 52,000 compounds or so, about 4,300 (8.3%) were called active. Cut-off read from the data, not from the text of the source: active = survival mostly below about 52% (no sharp cut-off); inactive = mostly above about 56%. The list comes from a sample in which actives are over-represented; it also holds similar structures and randomly drawn compounds. Some compounds were tested as several samples or in several runs, with calls that do not always agree.

In this test the test system is DeltatarO mutant. The experiment in a line: growth inhibition of S. aureus wild type versus tarO mutant, primary screen, teichoic acid synthesis inhibitors, RN4220, OD600 (AID 463173). As to conditions: OD600, 18 h, stronger effect = lower value, screened at 18.75 µg/mL (by protocol).
For `Cc1ccc(NC(=O)CCn2c(=O)c3cccn3c3ccccc32)c(Cl)c1`, the survival is 57% (inactive). As for `CC(C)n1cc2c(c1-c1ccccc1Cl)c(=O)n(C)c(=O)n2C`, the figure is 89% (inactive); as for `CCOc1ccccc1NC(=O)CN1C=NS(=O)(=O)c2ccccc21`, 72% (inactive); as for `CCCOc1ccc(CNC(=O)C2CCN(c3nc4ccccc4nc3C(F)(F)F)CC2)cc1`, 75% (inactive).

As for `COc1ccc(CNC(=O)c2nc(SCc3ccc(C)cc3)ncc2Cl)cc1`, the survival was 67% (inactive). With `Cc1ccc(NC(=O)CCSCCc2ccccn2)cc1`, the survival was 93% (inactive). In the case of `CCc1ccc(CNC(=O)CSc2cc(=O)n(CC)c3ccccc23)cc1`, the survival is 87% (inactive). In the case of `CC(=O)c1ccc(NS(=O)(=O)c2ccc3[nH]c4c(c3c2)CCCCCC4)cc1`, the survival was 84% (inactive).

Turning to `COc1cccc(NC(c2nnc(-c3ccccc3)o2)c2ccc(F)cc2Cl)c1` (stereo not given), the survival was 54% (inactive). `CCOc1ccc2nc(NC3=NCCC(=O)N3)nc(C)c2c1`: the survival is 80% (inactive). With `O=C(NCCCc1ccccc1)c1ccc2c(c1)sc1nc(-c3ccc(F)cc3)cn12`, the survival is 44% (active). As for `CCCN1CCN(CCCNC(=O)c2cc3c(=O)[nH]c4ccccc4c3s2)CC1`, the figure is 79% (inactive); as for `CN(Cc1ccccc1)S(=O)(=O)c1nnc(NC(=O)c2ccccc2)s1`, 26% (active); as for `Cc1ccccc1CS(=O)(=O)Cc1ccc(C(=O)NCCc2ccc(Cl)cc2)o1`, 76% (inactive).

In the case of `CCOC(=O)N1CCC(NC(=O)c2ccc3c(c2)N(Cc2ccccc2C)C(=O)c2ccccc2S3=O)CC1` (stereo not given), the survival is 53% (inactive). With `CCOC(=O)c1ccc(NC2=CC(c3ccc(F)cc3)N(c3ccc(C(=O)OCC)cc3)C2=O)cc1` (stereo not given), the survival is 66% (inactive). Consider `CCc1ccc(S(=O)(=O)Nc2cc3c(cc2C)n(C)c(=O)c(=O)n3C)cc1`, for which the survival is 64% (inactive). `CCc1ccc(S(=O)(=O)c2nnn3c2nc(N(C)Cc2ccccc2)c2cc(Cl)ccc23)cc1`: the survival was 82% (inactive). Take `CCN(C(=O)CSc1nc2ncccc2[nH]1)c1ccc(C(C)C)cc1`: the survival was 43% (active). To `CC1CCN(c2nc3c(S(=O)(=O)c4ccc(Cl)cc4)nnn3c3ccsc23)CC1` belongs 113% (inactive). For the compound `COc1ccccc1Cn1c(CNS(=O)(=O)c2ccc(CC(C)C)cc2)nc2cccnc21`, the survival was 95% (inactive). As for `CCC(=O)c1cc2c(cc1NC(=O)c1ccccc1F)OCCO2`, the figure is 68% (inactive). For `COc1ccc(NC(=O)C2CCN(S(=O)(=O)c3ccc4c(c3)CCCC(=O)N4)CC2)cc1Cl`, the survival was 78% (inactive). To `Cc1nc(-c2ccc(F)cc2)sc1CCNC(=O)Cc1ccc(F)cc1` belongs 81% (inactive). Consider `CCN1c2ccccc2-c2nc(SCC(=O)Nc3ccc(C)c(Cl)c3)ncc2S1(=O)=O`, for which the survival was 25% (active). Turning to `Clc1ccccc1-c1nnc(SCc2nc(-c3ccccc3)no2)n1-c1ccccc1`, the survival was 52% (inactive). Regarding `Cc1ccc(C)c(-n2cc(-c3ccccc3)nc2SCC(=O)Nc2ccccc2)c1`, the survival was 96% (inactive). `Cc1cccc(N2CCN(S(=O)(=O)c3c(C)[nH]c(=O)[nH]c3=O)CC2)c1C`: the survival was 84% (inactive). With `CCCCN(C)C(=O)CSc1c2c(nc3ccc(Cl)cc13)CCCC2`, the survival was -2% (active). Take `CCNC(=S)N1CCC(C(=O)c2ccc3c(c2)OCCO3)CC1`: the survival is 58% (active). For the compound `Cc1ccc(N2CC(NC(=O)/C=C\c3ccc4c(c3)OCO4)CC2=O)cc1` (stereo not given), the survival was 91% (inactive). Take `CCOC(=O)c1cc2c(=O)n3ccccc3nc2n(CC2CCCO2)c1=NC(=O)c1ccc(C(C)(C)C)cc1` (stereo not given): the survival is 59% (inactive). Regarding `O=C(c1cnc2cc(-c3ccccc3)nn2c1)c1cc([N+](=O)[O-])ccc1O`, the survival is 9% (active). To `CCN(Cc1nc(-c2ccc(OC)cc2)oc1C)S(=O)(=O)c1ccc(C)cc1` belongs 95% (inactive). On to `CCc1ccc(S(=O)(=O)c2nnn3c2nc(NCc2ccccc2)c2cc(Cl)ccc23)cc1`, for which the survival was 86% (inactive). For `Cc1ccc2nc(/C(C#N)=C/c3ccc(-c4ccc(F)cc4F)o3)[nH]c2c1`, the survival was 11% (active). Consider `CC(C)(C)c1ccc(C(=O)N2CCCC(c3nc4c(nnn4Cc4cccc(F)c4)c(=O)[nH]3)C2)cc1` (stereo not given), for which the survival was 7% (active). With `O=c1c2ccccc2n(Cc2c(F)cccc2Cl)c(=O)n1CCc1ccccc1`, the survival was 85% (inactive).

On to `COc1ccc(-c2n[nH]c3c2C(c2ccc(Cl)cc2Cl)NC3=O)cc1` (stereo not given), for which the survival was -12% (active). Take `COCC(=O)Nc1c(C(=O)Nc2ccc(C)cc2)oc2ccccc12`: the survival was 86% (inactive). To `Cn1c(=O)n(C)c2cc(N3CCOCC3)c(NS(=O)(=O)c3ccc(C(C)(C)C)cc3)cc21` belongs 81% (inactive); to `O=C(Nc1ccccc1O)c1ccccn1`, 77% (inactive); to `CCCCOC(=O)c1ccc(NC(=O)Cc2coc3c(C)c(C)ccc23)cc1`, 79% (inactive).

As to `CCCCCc1c(O)c2ccccc2[nH]c1=O`, the survival is 103% (inactive). With `CCc1ccccc1NC(=O)C1CCN(C2=NS(=O)(=O)C(c3ccc(C)c(C)c3)=C2C)CC1`, the survival is 80% (inactive).

In the case of `CC(=O)N1CCc2cc(Br)cc(S(=O)(=O)CCC(=O)Nc3ccc(C)cc3Cl)c21`, the survival is 47% (active).

For `Cc1cc(C)cc(NC(=O)COCc2cc(-c3ccc4c(c3)OCO4)on2)c1`, the survival was 55% (inactive). On to `Cc1ccccc1OCCSc1nc2ccc(NC(=O)c3cccc(F)c3)cc2s1`, for which the survival was 100% (inactive). As to `COCCOC(=O)Cn1nnc2sc(-c3ccccc3)cc2c1=O`, the survival is 65% (inactive). To `O=C(c1ccccc1)N1CCCCC1CCN1CCCCC1` (stereo not given) belongs 70% (inactive). Take `COc1ccc(CNC(=O)CN(c2ccccc2)S(=O)(=O)N(C)C)cc1`: the survival was 145% (inactive). Turning to `Clc1ccc(-c2csc(=Nc3ccccc3)n2Cc2ccc3c(c2)OCO3)cc1`, the survival was 95% (inactive). As for `O=C(Cn1cc(C(=O)c2ccco2)c2ccccc21)Nc1ccccc1`, the survival is 41% (active) and 47% (inactive). With `COc1ccc(N2CC(C(=O)NCc3nnnn3-c3ccc(C)c(C)c3)CC2=O)cc1` (stereo not given), the survival is 69% (inactive).

In the case of `Cc1nn(-c2nc3ccccc3[nH]2)c(N)c1-c1ccccc1`, the survival is 2% (active). As for `CCOc1ccccc1NC(=O)c1cc2c(Cl)nc3ccccc3c2s1`, the survival was 41% (active). As for `CCOc1ccc(-c2cc(NC(=O)c3ccc(C)cc3)c(C(=O)OC)s2)cc1`, the survival is 70% (inactive). `COc1cc2c(cc1NC(=O)COc1ccc(Br)cc1C)oc1ccccc12`: the survival is 119% (inactive). As for `COc1cc(C2c3c(-c4ccccc4O)n[nH]c3C(=O)N2Cc2ccco2)ccc1OCC(C)C` (stereo not given), the survival is 7% (active). Regarding `CCOC(=O)c1cnn(Cc2ccccc2)c1N`, the survival was 79% (inactive). As to `Cc1c(C(=O)Nc2ccccc2)sc2nc(-c3cc4cc(Cl)ccc4oc3=O)[nH]c(=O)c12`, the survival was 45% (active).

On to `Cc1cc(-c2ccccc2)nc2cc(C(N)=O)nn12`, for which the survival was 71% (inactive). On to `Cc1ccc(NC(=O)C(Cc2ccccc2)NS(=O)(=O)c2cccs2)cc1Cl` (stereo not given), for which the survival is 90% (inactive). Turning to `COc1ccccc1OCCn1c(-c2ccc(Cl)cc2)nc2ccccc2c1=O`, the survival is 77% (inactive). On to `CCC(C)NC(=O)Cn1c(=O)n(Cc2ccc(C(=O)NCc3ccccc3OC)cc2)c(=O)c2ccccc21` (stereo not given), for which the survival was 84% (inactive). Consider `Cc1cccn2c(=O)c(C(=O)NCc3ccc(F)cc3)c(O)nc12`, for which the survival is 119% (inactive). As for `CC(=O)c1ccc(C(=O)N(Cc2cccnc2)c2nc3c(Cl)cccc3s2)cc1`, the figure is 91% (inactive); as for `CC(=O)c1ccc(NC(=O)COc2ccccc2-c2nc(-c3ccc(C)cc3)no2)cc1`, 57% (inactive); as for `Cc1ccc(C=N/C(=N\NC(=O)c2ccccc2)c2ccccc2)o1`, 94% (inactive). For `Cc1nc(N2CCCCC2)c(C#N)c2c1COC(C)(C)C2`, the survival is 81% (inactive). To `CCN(CC)C(=O)Cn1c(=O)n(Cc2ccc(C(=O)NCCc3ccc(OC)c(OC)c3)cc2)c(=O)c2ccccc21` belongs 104% (inactive); to `COc1ccc(-c2noc(CSc3nnc(-c4ccncc4)n3-c3ccc(OC)cc3)n2)cc1`, 92% (inactive); to `CC(C)CC(C(=O)NCc1ccc(F)cc1)N1Cc2ccccc2C1=O` (stereo not given), 88% (inactive). Consider `CN(Cc1ccco1)S(=O)(=O)c1nnc(NC(=O)c2ccccc2)s1`, for which the survival is 23% (active). As for `CCc1ccccc1N1C(=O)CC(N2CCc3ccccc32)C1=O` (stereo not given), the survival was 102% (inactive). With `CCN(CC)CCNC(=O)c1sc2nc(C)cc(C)c2c1-n1cccc1`, the survival is 86% (inactive). For the compound `COCCCNC(=O)c1sc2ncccc2c1-n1cccc1`, the survival is 75% (inactive). To `COc1ccc2cc(CNc3ccc(C)cc3)c(=O)n(CC(=O)Nc3ccc(C)cc3Cl)c2c1` belongs 102% (inactive). On to `Cc1ccc(Cl)c2sc(NC(=O)c3ccc(S(=O)(=O)N4CCCC4)cc3)nc12`, for which the survival was 63% (inactive). Consider `O=C(c1ccccc1)N1CCN(Cc2ccccc2)CC1`, for which the survival was 72% (inactive). With `COc1ccc(-c2onc(C)c2C)cc1S(=O)(=O)N1CCN(c2ccc(Cl)cc2)CC1`, the survival was 64% (inactive).

For `Cc1cccc(N2CCN(C(=O)C3CCN(S(=O)(=O)c4cn(C)cn4)CC3)CC2)c1C`, the survival is 92% (inactive).

As for `S=C(Nc1ccccc1)N1CCOCC1`, the survival is 89% (inactive). On to `COC(=O)C1=CNC=C(C(=O)OC)C1c1ccc(Cl)cc1`, for which the survival is 88% (inactive). Consider `Cc1ccc2nc(-c3cccc(Cl)c3)c(Nc3ccc4c(c3)OCO4)n2c1`, for which the survival was 75% (inactive). As to `Cc1ccccc1NC(=O)Cn1c(=O)n(Cc2ccccc2)c(=O)c2c(C)c(C)sc21`, the survival was 136% (inactive).

On to `CCOc1ccc(NC(=O)c2cnn3c2NC(c2cccc(OC)c2)=CC3c2ccccc2)cc1` (stereo not given), for which the survival was 49% (inactive). As for `CCOC(=O)c1cnn(-c2cccc(Cl)c2)c1C1CCN(C(=O)OC(C)(C)C)CC1`, the figure is 55% (active); as for `COc1ccc(CCNC(=O)c2c(Nc3ccccc3C)sc(C(=O)c3ccccc3)c2N)cc1OC`, 66% (inactive); as for `O=C(Nc1cccc2cccnc12)c1cccc2c(Br)cccc12`, 70% (inactive).
